# Rows were chosen to be rich in hits. Some 9.5% of all compounds tested hit in one or more screens of this group.
# Tau ThT inhib = blocks human tau fibril formation measured by thioflavin T; hit rate 2.1% among 270,000; AID 1460; Potency, µM (highest dose often 57.4 µM), most hits filed as inhibitors; recombinant tau K18 P301L, heparin-induced fibrillization, ThT fluorescence; also: nearly all actives have a fitted effect of over 55% in size
# Target sequence (P10636 561-689 P618L limits assumed): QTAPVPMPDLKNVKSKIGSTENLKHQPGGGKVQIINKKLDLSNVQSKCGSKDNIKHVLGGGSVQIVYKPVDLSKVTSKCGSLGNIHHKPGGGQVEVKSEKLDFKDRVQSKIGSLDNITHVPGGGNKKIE
#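 Heparin-induced (20 uM) aggregation of recombinant human K18 P301L tau, 15 uM unlabeled with 0.24 uM labeled, pH 7 acetate buffer, 6 hr at 37 C with compound. Fibrils quantified by 30 uM ThT fluorescence after 1 hr ambient incubation.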
# Tau fluor cs = counter-screen for tau fibril formation inhibitors; tau K18 P301L (four-repeat tau fragment) Alexa594 fluorescence, heparin fibrillization; Potency, µM (titrated, usually from 57.7 µM); hit rate 0.93% among 280,000; also: nearly all actives have a fitted effect of over 55% in size
#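 Human K18 P301L tau (15 uM unlabeled plus 0.24 uM Alexa 594-labeled, final) in 100 mM sodium acetate pH 7 was mixed with compound and 20 uM heparin and incubated 6 hr at 37 C.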
# ALDH1A1 inh = ALDH1A1 (human) enzyme inhibition | hit rate 7.3% among 220,000 | P00352 | Potency, µM (titrated, usually from 75.3 µM), hits mostly inhibitors | AID 1030 | Purified ALDH1A1, NADH fluorescence, propionaldehyde substrate; active = well fitted inhibition curve with a large enough effect, not every such curve was filed as active; inconclusive = small, poorly fitted or top-dose-only effect, or another doubt; inactive = no such curve, though single readings can be large or run the other way
# NPSR antagonist = neuropeptide S receptor (human) antagonism, cAMP; Q6W5P4; CHO-NPSR cells, cAMP TR-FRET, antagonist mode; Potency, µM (titrated, usually from 38.3 µM), hits mostly inhibitors; hit rate 1% among 220,000; AID 1461; also: nearly all actives have a fitted effect of over 50% in size
# HPGD block = inhibitors of human 15-hydroxyprostaglandin dehydrogenase (HPGD); P15428; purified HPGD, NADH fluorescence kinetic, PGE2 substrate; Potency, µM, usual class: inhibitors; hit rate 4.3% among 150,000; AID 894; active = well fitted inhibition curve with a large enough effect, not every such curve was filed as active; inconclusive = small, poorly fitted or top-dose-only effect, or another doubt; inactive = no such curve, though single readings can be large or run the other way
# Target sequence (P15428 whole entry, looked up): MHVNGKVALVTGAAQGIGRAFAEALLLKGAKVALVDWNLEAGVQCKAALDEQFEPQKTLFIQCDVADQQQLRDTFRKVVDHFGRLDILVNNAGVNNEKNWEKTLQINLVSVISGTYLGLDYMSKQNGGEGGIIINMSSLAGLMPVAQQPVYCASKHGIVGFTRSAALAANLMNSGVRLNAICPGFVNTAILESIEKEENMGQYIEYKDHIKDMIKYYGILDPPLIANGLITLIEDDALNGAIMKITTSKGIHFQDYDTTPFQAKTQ
#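 20 nM HPGD preincubated 15 min at room temperature with compound in 50 mM Tris-HCl pH 8, 0.01% Tween 20. Started with 1 mM NAD+ and 30 uM prostaglandin E2; NADH fluorescence (360/450 nm) read 5 times over 30-s intervals, last minus first.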
# Tau FP inhib = inhibitors of human tau fibril formation | P10636 | K18 P301L tau heparin fibrillization, Alexa594 FP, 6 h | Potency, µM (doses to about 57.7 µM), hits mostly inhibitors | hit rate 0.39% among 280,000 | AID 1468; also: nearly all actives have a fitted effect of over 55% in size
#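 Human tau K18 […] P301L fragment, 15 uM unlabeled plus 0.24 uM Alexa 594-labeled tau (final), with compound and 20 uM heparin in 100 mM sodium acetate pH 7; 6 hr at 37 C, then Alexa 594 FP read.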
# Numbers stand for hits; - = inactive; ? = inconclusive; . = not tested or not shown; [ ] = dose if it differs, or a comment. Unless noted, calls follow the shape of the dose curve; as a rule, active = well fitted curve in the direction sought with a large enough effect; inconclusive = small, poorly fitted or top-dose-only effect, or another doubt; inactive = no such curve, though single readings can be large; an effect the other way counts as inactive or inconclusive.
SMILES,Tau ThT inhib,Tau fluor cs,ALDH1A1 inh,NPSR antagonist,HPGD block,Tau FP inhib
CCCN1CCCC(c2cccc(O)c2)C1 (centres undefined),-,-,-,-,-,-
COc1cccc(C(=O)N2CCN(Cc3ccccn3)CC2)c1OC,-,-,7.08µM,-,-,-
CCN(CC)c1ccc(/C=C2\C(=O)NC(=O)N(CC3CCCO3)C2=O)cc1 (centres undefined),?,-,0.25µM,-,25µM,-
CC(C)(O)C1O[C@H]2CC[C@@]3(C)[C@@](O)(CC[C@H]4Cc5c([nH]c6ccccc56)[C@@]43C)C2=CC1=O (some centres undefined),?,16µM[quencher],-,.,.,?
CCCCCCCCC(=O)NCc1ccc(O)c(OC)c1,-,-,-,-,-,-
CC(C)C[C@H]1C(=O)N2CCC[C@@H]2[C@]2(O)O[C@](NC(=O)[C@@H]3C=C4c5cccc6[nH]c(Br)c(c56)C[C@H]4N(C)C3)(C(C)C)C(=O)N12,?,?,-,.,-,-
CCOC(=O)c1ccc(N2CCN(c3ccccc3F)CC2)c(NC(=O)Nc2ccc(Cl)c(Cl)c2)c1,-,-,.,.,.,?
COc1ccc(CC(=O)NC(=S)NNC(=O)COc2c(C)cccc2C)cc1,-,-,?,-,-,-
O=C(O)c1cc[c]([Hg][Cl])cc1,?,-,5.5µM,-,0.28µM,-
Oc1ccc(/C=N/NP(=S)(c2ccccc2)c2ccccc2)c(O)c1O,25µM,?,11µM,?,22µM,?
CCN(CC)c1ccc(CC2C(=O)N(C)C(=O)N(C)C2=O)cc1,?,25µM[fluorescent],4.5µM,-,-,?
COc1ccc(CC2NC[C@H](O)[C@H]2OC(C)=O)cc1 (some centres undefined),-,-,-,.,-,-
O=C(Nc1nnc(SCc2ccccc2Cl)s1)C1COc2ccccc2O1 (centres undefined),?,?,?,-,16µM,-
C=CCOc1ccc(CC2C(=O)N(C)C(=O)N(C)C2=O)cc1,?,-,?,-,-,-
Oc1ccc([C@H](O)C2CCCCN2)cc1O (some centres undefined),.,.,-[13.5 µM],.,-,.
NC1=NC([S][Hg][c]2ccc(N)cc2)c2ncn([C@@H]3O[C@H](CO)[C@@H](O)[C@@H]3O)c2N1 (some centres undefined),.,.,0.1µM,.,0.0501µM,.
O=C(O)c1cccc(Cl)c1,.,.,-,.,-,.
Cc1ccnc(-n2c(C)cc(C=C3C(=O)N(C)C(=S)N(C)C3=O)c2C)c1,?,-,?,-,32µM,-
C[C@@H]1O[C@@H](OC2CC(O)C3(CO)C4C(CCC3(O)C2)C2(O)CCC(C3=CC(=O)OC3)C2(C)C[C@H]4O)[C@H](O)[C@H](O)[C@H]1O (some centres undefined),-,-,-,.,-,-
Cc1cc(/C=C2\C(=O)NC(=O)N(Cc3ccccc3)C2=O)c(C)n1C1CC1,-,-,-,-,.,-
C/C(=N\NC(=S)Nc1ccccc1)c1c(O)n(C)c(=O)n(C)c1=O,?,?,0.79µM,-,?,?
Nc1nc(N)c(Cn2ccnc2)c(=O)[nH]1,.,.,-[13.5 µM],.,-,.
CCCCCC1CC(CC(=O)NC(=S)Nc2ccc([N+](=O)[O-])cc2)C(=O)O1 (centres undefined),-,-,10µM,-,-,-
Cc1cccc(OCCn2cccc2/C=C2/C(=O)NC(=O)N(Cc3ccco3)C2=O)c1,?,?,.,-,.,-
Cc1cc(C)c(Cn2c3ccccc3c3cnn(CC(=O)NCc4ccc(Cl)cc4)c(=O)c32)c(C)c1,-,-,.,.,.,?
SMILES,Tau ThT inhib,Tau fluor cs,ALDH1A1 inh,NPSR antagonist,HPGD block,Tau FP inhib
N#Cc1cc2c(nc1SCC(=O)Nc1ccc(C(F)(F)F)cc1)C1CCN2CC1,-,?,.,.,.,-
CC(C)N(Cc1ccccc1)C(=O)CCS(=O)(=O)c1ccc2c(c1)oc(=O)n2C,?,-,.,.,.,-
CCS(=O)(=O)N1CCN(C2CCC(C)CC2)CC1 (centres undefined),-,-,?,-,-,-
NC[C@@H](O)CSP(=O)(O)O,.,.,-[13.5 µM],.,-,.
NC(N)=Nc1ccc2[nH]c3c(c2c1)C[C@@]1(O)[C@H]2Cc4ccc(O)c5c4[C@@]1(CCN2CC1CC1)[C@H]3O5,-,-,1.6µM,?,3.2µM,-
Nc1ccc2cc(Br)ccc2c1,?,?,18µM,-,.,-

# Bioassay records deposited in PubChem by National Center for Advancing Translational Sciences (NCATS).
